Screens from PubChem.
The list is not random: actives were taken first. Their share in the collection is about 2.2%.
LGR2 antag: Drosophila LGR2 receptor signaling inhibition; HEK293 LGR2, CRE-luciferase, bursicon-stimulated, 4 h; AID 720647; 0.35% of 380,000 active; inhibition, % at 9.99 µM;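 active = drop in luminescence signal, shown as inhibition above about 50% in the replicate tests, limit read from the data, passing the limit was not always enough; inconclusive = probably only some replicates passing the limit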;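 also: agonist challenge used bursicon conditioned medium at about half maximal strength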
TWEAK Fn14 block: inhibitors of TWEAK-Fn14 interaction signaling | TWEAK-stimulated Fn14 reporter cells, luciferase luminescence, 8 h | inhibition, % at 10 µM | 2% of 360,000 active; in the data active = inhibition above about 50%
TROY signal inh: inhibitors of TROY-dependent NF-kB signaling | Q293 LMP1-TROYcd NF-kB luciferase reporter, 4 h | inhibition, % at 10 µM | 0.98% of 360,000 active;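 active = compounds whose plate-normalised and pattern-corrected inhibition of the luciferase reporter signal at the single screening dose is 50% or more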
HSP90 refold inh: HSP90 refolding inhibition in rabbit reticulocyte lysate. AID 1789. 0.91% of 290,000 active. luciferase refolding luminescence, 3 h. inhibition, % at 5.6 µM;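 active = inhibition above the screen-wide mean plus 3 SD, computed separately per campaign, cut at about 16% in these data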;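 also: 0% = DMSO wells and 100% = 60 µM geldanamycin wells; inhibitors lower the luminescence because luciferase stays unfolded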
HSP90 inh confirm: HSP90 inhibition, confirmation assay; shares compounds with HSP90 refold inh; rabbit reticulocyte lysate, luciferase refolding luminescence, 3 h; inhibition, % at 5.9 µM; 64% of 2,300 active; in the data active = inhibition above about 18%;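 also: 0% = vehicle wells and 100% = reference inhibitor wells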
FLuc counter: firefly luciferase inhibition, HSP90 counter-screen; inhibition, % at 5.9 µM; shares compounds with HSP90 refold inh; AID 1847; purified native firefly luciferase, luminescence; 48% of 2,300 active;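 active = inhibition above the mean inhibition of all tested sample wells plus 3 SD, cut at about 10% in these data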;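 also: 0% = DMSO with luciferase and 100% = wells lacking luciferase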
Target sequence (P08659 whole entry, looked up): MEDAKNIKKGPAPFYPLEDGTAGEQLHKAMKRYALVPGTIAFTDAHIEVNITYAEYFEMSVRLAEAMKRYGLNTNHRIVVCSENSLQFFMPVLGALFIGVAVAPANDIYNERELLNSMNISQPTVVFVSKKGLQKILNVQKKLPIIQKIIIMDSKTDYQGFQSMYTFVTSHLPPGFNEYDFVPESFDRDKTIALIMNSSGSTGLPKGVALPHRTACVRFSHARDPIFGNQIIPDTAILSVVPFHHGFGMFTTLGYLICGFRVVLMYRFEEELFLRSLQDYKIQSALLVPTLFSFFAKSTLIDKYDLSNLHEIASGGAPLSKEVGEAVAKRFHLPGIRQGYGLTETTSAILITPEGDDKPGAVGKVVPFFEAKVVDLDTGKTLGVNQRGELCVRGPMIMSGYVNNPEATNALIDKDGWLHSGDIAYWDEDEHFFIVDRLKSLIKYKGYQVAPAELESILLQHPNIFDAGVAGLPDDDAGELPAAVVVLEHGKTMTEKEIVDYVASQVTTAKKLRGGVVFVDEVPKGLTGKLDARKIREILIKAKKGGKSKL
The depositor's hits bear a star; ? = inconclusive; nt = no result shown.

SMILES	LGR2 antag	TWEAK Fn14 block	TROY signal inh	HSP90 refold inh	HSP90 inh confirm	FLuc counter
COc1ccc(C(=O)NCCC2=CCCCC2)cc1	?	75*	36	32*	54*	48*
Cc1cccc(S(=O)(=O)Nc2ccc3c(c2)OCCO3)c1	15	18	-4	-2	nt	nt
Cc1ccc(C)c(S(=O)(=O)Nc2ccccc2C(=O)Nc2cc(C)on2)c1	nt	28	32	-5	nt	nt
COc1ccc(OC)c(/C(C)=N/Nc2ccc(C(=O)O)cc2)c1	-9	15	34	36*	25*	33*
COc1ccc2nc(NC(=O)c3ccco3)sc2c1	81*	81*	35	41*	58*	56*
CC/C(=N\Nc1nncc2ccccc12)c1ccc(F)cc1	-32	-19	-21	17*	-5	-25
COc1ccccc1Nc1nc(-c2sc(NC(=O)c3ccco3)nc2C)cs1	0	23	8	12	nt	nt
Cc1cccc(/C=N/NC(=O)c2ccc3c(c2)OCCO3)c1O	68*	74*	29	32*	59*	52*
Cc1oc(-c2ccc(-c3ccccc3)cc2)nc1CN(CCO)C(C)C	-65	65*	-4	85*	94*	21*
CCC(=O)N(C)C[C@@H]1Oc2ncc(-c3ccc(C#N)cc3)cc2C(=O)N([C@@H](C)CO)C[C@@H]1C	0	nt	nt	nt	nt	nt
COc1ccc(-c2nnn(Cc3ccccc3)n2)cc1	-32	-47	-45	-3	nt	nt
CNC[C@@H]1OCCCC[C@@H](C)Oc2ccc(NC(=O)c3ccncc3)cc2C(=O)N([C@H](C)CO)C[C@@H]1C	3	nt	nt	nt	nt	nt
COC(=O)C1CCN(C(=O)c2ccc3nc(-c4cccc(OC)c4)oc3c2)CC1	-36	-55	-59	51*	63*	-10
CCOc1ccc(OCc2ccc(C(=O)N3CCCC3)o2)cc1	-9	13	-22	30*	19*	-30
CN(C)S(=O)(=O)c1ccc(C(=O)Nc2nnc(SCC(=O)NCC3CCCO3)s2)cc1 (stereo unspecified)	21	-1	-26	-3	nt	nt
O=C(CCNC(=O)C1CCN(S(=O)(=O)c2ccccc2)CC1)NCc1ccccn1	1	-3	2	-2	nt	nt
O=C(NN=C1CCCC1)c1n[nH]c2c1CCC2	-16	-5	-13	0	nt	nt
CCNC(=O)[C@H]1[C@H](CO)[C@H]2Cn3c(ccc(-c4ccccc4)c3=O)[C@@H]1N2Cc1cccnc1	9	nt	nt	nt	nt	nt
CN(C)C(=O)C[C@H]1C=C[C@H](NC(=O)Nc2cccc(F)c2)[C@@H](CO)O1	19	nt	nt	nt	nt	nt
c1ccc2sc(-c3ccc4c(c3)OCO4)nc2c1	nt	74*	11	19*	60*	56*
c1ccc(-c2cn3c(n2)-c2ccccc2C3)cc1	?	72*	33	18*	51*	42*
C[C@@H]1CN([C@H](C)CO)C(=O)c2cc(C#C[C@@H](C)O)cnc2O[C@H]1CN(C)C(=O)c1ccccc1F	-7	nt	nt	nt	nt	nt
Cc1cc(C(=O)CSc2ccc(F)cc2)cc(C)c1OC(=S)N(C)C	nt	100*	nt	75*	70*	74*
Cn1c(C2CCCN2C(=O)OC(C)(C)C)n[nH]c1=S (stereo unspecified)	nt	2	4	34*	-1	-4
Cc1[nH]c2ccccc2c1C(c1ccccn1)N1CCC(C)CC1 (stereo unspecified)	nt	24	39	46*	1	-6
SMILES	LGR2 antag	TWEAK Fn14 block	TROY signal inh	HSP90 refold inh	HSP90 inh confirm	FLuc counter
COc1ccccc1CNc1nc(NCC2CC2)nc2ccsc12	4	4	20	nt	nt	nt
O=C(O)CCNC(=O)/C(=C/c1ccco1)NC(=O)c1ccco1	1	5	3	30*	2	-2
COc1ccccc1-c1ccc(C(=O)O)o1	-23	-12	-68	46*	54*	-14
Cc1noc(C)c1S(=O)(=O)N(C)C[C@H]1OCCCC[C@@H](C)Oc2ccc(NS(=O)(=O)c3ccc(F)cc3)cc2C(=O)N([C@@H](C)CO)C[C@H]1C	7	nt	nt	nt	nt	nt
CCOC(=O)c1cc(-c2ccccc2)sc1NC(=O)C(C)N1C(=O)NC(C)(c2ccc(Cl)cc2)C1=O (stereo unspecified)	nt	-1	2	18*	9	-6
CO[C@@H]1CN(C)C(=O)c2cc(NC(=O)C3CC3)ccc2OC[C@H](C)N(CC2CCOCC2)C[C@H]1C	13	nt	nt	nt	nt	nt
CN1c2ccc(-c3ccc(C#N)cc3)cc2[C@H]2[C@H](CCN2S(=O)(=O)c2ccc(F)cc2)[C@@H]1CO	4	nt	nt	nt	nt	nt
CC1CCCN(C(=O)CSc2nnc(-c3c[nH]c4ccccc34)o2)C1 (stereo unspecified)	-3	-13	-32	38*	-5	-17
C=CCN(CC=C)C(=S)Nc1ccc2nsnc2c1	-66	5	-18	31*	-1	-13
Cc1ccc(/C=C/c2nc3ccccc3s2)s1	nt	86*	76*	46*	80*	74*
CC(=O)CSc1ccc(-c2nc3ccccc3[nH]2)cn1	7	69*	15	24*	46*	2
